Source: PubChem BioAssay AID1347142 (National Center for Advancing Translational Sciences (NCATS), 2019)
Results filed as inconclusive are left out. A call without a number means that no potency is given here. Values without a mark were called inactive. Calls of active or inactive are those of the source. Calls come from the whole dose curve; as a rule, active = well fitted inhibition curve with a large enough effect; inconclusive = small, poorly fitted or top-dose-only effect; inactive = no such curve, though single readings can be large or run the other way.

Target: N-terminal Xaa-Pro-Lys N-methyltransferase 1 (Homo sapiens) (UniProt Q9BV86)
Experiment: qHTS Assay for Inhibitors of N-terminal methyltransferase 1 (NTMT1): ThioGlo3 Assay Confirmatory Screen, Round 1.
In short: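 Human NTMT1 at 125 nM was preincubated 1 min at room temperature with compounds at various concentrations or 1 uM RCC1-6 control. Substrate mix (100 uM SAM, 10 uM SAHH, 15 uM ThioGlo3) was added, and fluorescence (Ex 340/Em 450 nm) was read at start and after 30 min, normalized to background.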
Note: nearly all actives have a fitted effect of over 80% in size.
Potency is the fitted concentration of half-maximal effect.

Sequence of N-terminal Xaa-Pro-Lys N-methyltransferase 1 (Homo sapiens) (Q9BV86 whole entry, looked up): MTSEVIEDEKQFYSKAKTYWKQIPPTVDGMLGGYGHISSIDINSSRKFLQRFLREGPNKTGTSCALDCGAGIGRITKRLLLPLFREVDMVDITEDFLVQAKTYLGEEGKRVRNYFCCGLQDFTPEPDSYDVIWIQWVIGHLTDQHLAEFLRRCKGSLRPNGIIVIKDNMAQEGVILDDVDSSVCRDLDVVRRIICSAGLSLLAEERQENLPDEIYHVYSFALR

SMILES | Potency | activity change, negative = inhibition
NC(=O)c1ccc[n+]([C@@H]2O[C@H](COP(=O)([O-])OP(=O)(O)OC[C@H]3O[C@@H](n4cnc5c(N)ncnc54)[C@H](O)[C@@H]3O)[C@@H](O)[C@H]2O)c1 | inactive | –
Nc1nc2c([nH]c(=O)n2[C@@H]2O[C@H](CO)[C@@H](O)[C@H]2O)c(=O)[nH]1 | – | 16.6% [at 6.3 µM]
Nc1ncnc2c1nc(Cl)n2[C@@H]1O[C@H](CO)[C@@H](O)[C@@H]1O | inactive | –
Nc1nc(F)nc2c1ncn2[C@@H]1O[C@H](CO)[C@@H](O)[C@@H]1O | inactive | –
COc1cc2nc(N3CCCN(C)CC3)nc(NC3CCCCC3)c2cc1OC | 27.1 µM (active) | –
CCCCC#Cc1nc(NC)c2ncn([C@@H]3O[C@H](CO)[C@@H](O)C3O)c2n1 (stereo partly specified) | 8.57 µM (active) | –
Nc1ncnc2c1ncn2[C@@H]1O[C@H](COP(=O)(O)O)[C@@H](O)[C@H]1O | inactive | –
O=c1[nH]cnc2c1ncn2C1O[C@H](CO)[C@@H](O)[C@H]1O (stereo partly specified) | inactive | –
COc1cc2c(NC3CCN(C)CC3)nc(N3CCCCC3)nc2cc1OCCCN(C)C | inactive | –
CCN(c1cc(-c2ccc(CN3CCOCC3)cc2)cc(C(=O)NCc2c(C)cc(C)[nH]c2=O)c1C)C1CCOCC1 | inactive | –
OC[C@@H]1O[C@@H](n2cnc3c(NCc4ccco4)ncnc32)[C@H](O)[C@H]1O | 24.1 µM (active) | –
CNc1ncnc2c1ncn2[C@H]1C[C@H](O)[C@@H](CO)O1 | inactive | –
COC1C(CO)OC(n2cnc3c(=O)[nH]cnc32)C1O (stereo unspecified) | inactive | –
COc1cc2nc(N3CCCN(C)CC3)nc(NC3CCN(C)C3)c2cc1OC (stereo unspecified) | 24.1 µM (active) | –
NC(=S)c1ccc[n+]([C@@H]2O[C@@H](COP(=O)([O-])OP(=O)(O)OC[C@H]3O[C@@H](n4cnc5c(N)ncnc54)[C@H](OP(=O)(O)O)[C@@H]3O)C(O)C2O)c1 (stereo partly specified) | inactive | –
COc1cc2nc(N3CCCN(C)CC3)nc(NC3CCNCC3)c2cc1OC | 21.5 µM (active) | –
OCC1OC(n2cnc3c(NO)ncnc32)C(O)C1O (stereo unspecified) | 3.83 µM (active) | –
OC[C@@H]1O[C@@H](n2cnc3c(NC4CCCC4)ncnc32)[C@H](O)[C@H]1O | inactive | –

SMILES | Potency | activity change, negative = inhibition
CCN1CCCN(c2nc(NC3CCN(C(C)C)CC3)c3cc(OC)c(OCCCN4CCCC4)cc3n2)CC1 | 24.1 µM (active) | –
COc1cc2c(NC3CCN(C)CC3)nc(N3CCCN(C)CC3)nc2cc1OCC1CCNCC1 | 24.1 µM (active) | –
O=c1[nH]cnc2c1ncn2[C@@H]1O[C@H](CO)[C@@H](O)[C@H]1O | inactive | –
OC[C@@H]1O[C@H](n2cnc3c(SCc4ccccc4)ncnc32)[C@H](O)[C@H]1O | inactive | –
Nc1ncnc2c1ncn2C1O[C@H](COP(=O)(O)O)[C@@H](O)[C@H]1O (stereo partly specified) | inactive | –
OC[C@H]1O[C@@H](n2cnc3c(Nc4ccccc4)ncnc32)[C@H](O)[C@@H]1O | inactive | –
COc1cc2c(NC3CCN(C(C)C)CC3)nc(N3CCC(N4CCCC4)CC3)nc2cc1OCCCN1CCCCC1 | 24.1 µM (active) | –
COc1cc2c(NC3CCN(CC4CCCCC4)CC3)nc(N3CCCCCC3)nc2cc1OCCCN1CCCCC1 | 24.1 µM (active) | –
Nc1ncnc2c1ncn2[C@@H]1O[C@H](COP(=O)(O)OP(=O)(O)OP(=O)(O)OP(=O)(O)OC[C@@H]2O[C@H](n3cnc4c(N)ncnc43)[C@@H](O)[C@H]2O)[C@@H](O)[C@H]1O | inactive | –
CCN(CC)CCCOc1cc2nc(N3CCCN(C)CC3)nc(NC3CCN(C)CC3)c2cc1OC | 24.1 µM (active) | –
CSc1ncnc2c1ncn2C1OC(CO)C(O)C1O (stereo unspecified) | inactive | –
OCC1OC(n2cnc3c(NCc4ccco4)ncnc32)C(O)C1O (stereo unspecified) | 19.2 µM (active) | –
COc1cc2nc(N3CCOCC3)nc(NC3CCN(Cc4ccccc4)CC3)c2cc1OC | 27.1 µM (active) | –
COc1cc2c(NC3CCN(C(C)C)CC3)nc(N3CCCN(C)CC3)nc2cc1OCCCN1CCCCC1 | 24.1 µM (active) | –
COc1cc2nc(N3CCN(C)CC3)nc(NC(C)C)c2cc1OC | 21.5 µM (active) | –
Nc1ncnc2c1ncn2[C@H]1O[C@@H](CO)[C@@H](O)[C@H]1N | inactive | –
O=C(Nc1ncnc2c1ncn2[C@@H]1O[C@@H]2COP(=O)(O)O[C@H]2[C@H]1O)c1ccccc1 | inactive | –
COc1cc2nc(N3CCOCC3)nc(NC3CCN(C)CC3)c2cc1OC | 24.1 µM (active) | –
